MEKK2mut PB1 HTS – MEK5 binding signal on mutant MEKK2 PB1, primary screen, biochemical, multiplex bead flow cytometry, Alexa488-MEK5; Alexa488-MEK5 binding to MEKK2 mutant; percent response, % at 10 µM; actives 0.35% (n = 290,000); AID 1530, 2009; in the data active means percent response above about 24%, passing the limit was not always enough
MEKK2 WT-MEK5 – modulators of MEK5 binding to wildtype MEKK2, primary screen, biochemical, multiplex bead flow cytometry, Alexa488-MEK5; actives 1.1% (n = 290,000); Alexa488-MEK5 binding to MEKK2 WT; actives lie on both sides; binding response (% of control), % at 10 µM; Mitogen-activated protein kinase kinase kinase 2 (Homo sapiens), Q9Y2U5; in the data active means binding response below about 67% or above about 130%
CHT inh – inhibitors of human choline transporter CHT; actives 0.86% (n = 310,000); High affinity choline transporter 1 (Homo sapiens), Q9GZV3; CHT-expressing cells, membrane potential dye, choline response; stronger effect = lower value; B-score at 10 µM;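 active means B-score over 3 SD under the library average, and starting fluorescence ratio not unusually high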;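 further: choline stimulus applied at its EC90 after an EC20 pre-addition; B-score computed on integrated fluorescence ratio after choline addition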
Target sequence (Q9GZV3 whole entry, looked up): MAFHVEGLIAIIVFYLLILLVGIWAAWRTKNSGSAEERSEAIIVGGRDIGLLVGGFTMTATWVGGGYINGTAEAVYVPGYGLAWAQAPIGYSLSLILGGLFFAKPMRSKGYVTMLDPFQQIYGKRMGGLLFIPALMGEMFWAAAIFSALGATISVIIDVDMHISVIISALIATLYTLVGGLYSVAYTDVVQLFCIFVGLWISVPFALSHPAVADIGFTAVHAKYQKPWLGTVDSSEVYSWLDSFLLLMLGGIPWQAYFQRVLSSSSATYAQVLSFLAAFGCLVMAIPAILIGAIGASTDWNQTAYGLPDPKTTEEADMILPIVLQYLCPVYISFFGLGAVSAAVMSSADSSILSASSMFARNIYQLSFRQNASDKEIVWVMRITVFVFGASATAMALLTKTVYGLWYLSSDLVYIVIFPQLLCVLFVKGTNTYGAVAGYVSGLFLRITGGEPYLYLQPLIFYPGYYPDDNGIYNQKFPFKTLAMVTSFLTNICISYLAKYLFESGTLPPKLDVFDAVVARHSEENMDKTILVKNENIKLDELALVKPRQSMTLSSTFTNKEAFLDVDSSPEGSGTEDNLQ
CHT PAM – CHT positive allosteric modulators, primary screen, cell-based, membrane potential dye, choline EC20 | actives 0.49% (n = 310,000) | B-score at 10 µM | CHT-expressing cells; stronger effect = higher value; LV-AA mutant CHT in HEK293 cells | High affinity choline transporter 1 (Homo sapiens), Q9GZV3 | AID 488977, 2010;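 active means initial fluorescence not abnormally high and integrated response B-score, plate-corrected, over 3 SD above library mean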
MEKK3 PB1 HTS – modulators of MEKK3-MEK5 PB1 binding, primary screen, biochemical, wildtype MEKK3, multiplex bead flow cytometry, Alexa488-MEK5; Mitogen-activated protein kinase kinase kinase 3 (Homo sapiens), Q99759; bead-based flow cytometry, Alexa488-MEK5 binding to MEKK3; actives lie on both sides; 0 = blocked by unlabeled MEK5, 100 = vehicle; binding response (% of control), % at 10 µM; actives 1.4% (n = 290,000);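 active means binding response more than 3 SD above or below the average of its plate-row segment, actives on both sides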;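 further: Alexa488 bead fluorescence after subtracting the streptavidin-only scavenger bead signal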
SUMO Mot1 rescue – yeast Mot1-301 growth rescue at high temperature, primary screen, SUMOylation pathway inhibitor project, S. cerevisiae, ATP luminescence, 38.5C | S. cerevisiae Mot1-301 growth rescue; percent above DMSO median, 100 means doubled | actives 1% (n = 320,000) | growth rescue, % at 18.8 µM;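 active means every valid replicate shows activation above 250% relative to neutral control wells; inactive means the rest, any valid replicate at or below 250%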
MEKK2wt confirm – modulators of MEK5 binding to wildtype MEKK2, confirmation, biochemical, single concentration, multiplex bead flow cytometry. shares compounds with MEKK3 PB1 HTS. Alexa488-MEK5 binding to MEKK2 WT; actives lie on both sides. binding response (% of control), % at 10 µM. actives 2.4% (n = 5,900). AID 1892, 2009; in the data active means binding response below about 16% or above about 210%; inactive means in between
MEKK2mut confirm – mutant MEKK2 PB1-MEK5 binding signal retest – biochemical, single concentration, multiplex bead flow cytometry, confirmation; AID 1893, 2009; Alexa488-MEK5 binding to MEKK2 mutant; shares compounds with MEKK3 PB1 HTS; percent response, % at 10 µM; actives 2% (n = 5,900); in the data active means percent response mostly above about 71%, no sharp cut-off; inactive means mostly below about 38%;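 further: higher means compound restores mutant binding toward wildtype level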
MEKK3-MEK5 inh – MEKK3 wild-type PB1 binding to MEK5, inhibitors, confirmation, biochemical, bead multiplex flow cytometry, single concentration, wildtype; AID 1894, 2009; actives 1.8% (n = 5,900); shares compounds with MEKK3 PB1 HTS; Alexa488-MEK5 binding to MEKK3; stronger effect = lower value; binding response (% of control), % at 10 µM;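 active means binding response below 72% of control, or above a set upper limit, though filed actives all read lower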
Of the large screens only hits and unclear results are named; the others gave an inactive call (follow-up assays come after a bar, where shown); [ ] = another dose, or the depositor's remark. An excerpt weighted towards active compounds, which were near 4.1% of everything screened.

O=C1COc2ccc(C(=O)CSc3nc4ccccc4c(=O)n3-c3ccc(Cl)c(Cl)c3)cc2N1	MEKK3 PB1 HTS 136.0 | MEKK2wt confirm inactive | MEKK2mut confirm inactive | MEKK3-MEK5 inh inactive
Cc1cccc2sc(N(CCCN(C)C)C(=O)c3sc4ccccc4c3Cl)nc12	MEKK2mut PB1 HTS 53, MEKK2 WT-MEK5 197 | MEKK2wt confirm inactive | MEKK2mut confirm inactive | MEKK3-MEK5 inh inactive
Cc1cc(C)c2oc(C(=O)Nc3nnc(C(C)C)s3)cc(=O)c2c1	MEKK3 PB1 HTS 212.0 | MEKK2wt confirm inactive | MEKK2mut confirm inactive | MEKK3-MEK5 inh inactive
Cc1[nH]c(C)c(S(=O)(=O)NCc2ccco2)c1C(=O)N1CCCCC1	none
Cc1ccc(NS(=O)(=O)c2cc([N+](=O)[O-])ccc2NNC(=S)Nc2cccc(Cl)c2)c(C)c1	MEKK3 PB1 HTS 136 | MEKK2wt confirm inactive | MEKK2mut confirm inactive | MEKK3-MEK5 inh inactive
CCC(C(=O)NC(C)(C)C)N(C(=O)Cn1nnc(-c2ccccc2F)n1)c1cnc2ccccc2c1 (stereo not drawn)	MEKK3 PB1 HTS 128.0 | MEKK2wt confirm inactive | MEKK2mut confirm inactive | MEKK3-MEK5 inh inactive
Cc1ccc(C)c(N=Nc2ccc(O)c3ncccc23)c1	none
O=C(Nc1cc(S(=O)(=O)N2CCOCC2)ccc1Cl)C1CCC1	none (no result: MEKK2mut PB1 HTS, MEKK2 WT-MEK5, MEKK3 PB1 HTS)
O=C(COC(=O)c1ccc(F)c(S(=O)(=O)N2CCOCC2)c1)c1ccccc1	none (no result: MEKK2mut PB1 HTS, MEKK2 WT-MEK5, CHT inh, CHT PAM, MEKK3 PB1 HTS)
Cc1ccc(C2(CCNCc3ccc(N(C)C)cc3)CCOC(C(C)C)C2)cc1 (stereo not drawn)	MEKK2 WT-MEK5 149 | MEKK2wt confirm inactive | MEKK2mut confirm inactive | MEKK3-MEK5 inh inactive
COc1cc(NC2c3ccccc3C(=O)N2Cc2ccccc2Cl)cc(OC)c1 (stereo not drawn)	MEKK3 PB1 HTS 135 | MEKK2wt confirm inactive | MEKK2mut confirm inactive | MEKK3-MEK5 inh inactive
CS(=O)(=O)N1N=C(c2ccccc2)CC1c1cccs1 (stereo not drawn)	none
CSc1nc(Cl)cc(N(CCO)CCO)n1	MEKK2mut PB1 HTS 25 | MEKK2wt confirm inactive | MEKK2mut confirm inactive | MEKK3-MEK5 inh inactive
CC1CCN(Cc2ccc(-c3nnn(CC(=O)Nc4ccccc4Cl)n3)cc2)CC1	none
CCN(CC(=O)Nc1ccc(OC)cc1)C(=O)c1cc(S(=O)(=O)N(C)C)ccc1N1CCCC1	none (no result: MEKK2mut PB1 HTS, MEKK2 WT-MEK5, MEKK3 PB1 HTS)
COc1ccc2c3c([nH]c2c1)C(C)N(CCC(=O)NN)CC3 (stereo not drawn)	MEKK2 WT-MEK5 140 | MEKK2wt confirm inactive | MEKK2mut confirm inactive | MEKK3-MEK5 inh inactive
CNC(=O)CCc1[nH]c2ccccc2c1Sc1ccccc1	MEKK3 PB1 HTS 160 | MEKK2wt confirm inactive | MEKK2mut confirm inactive | MEKK3-MEK5 inh inactive
CN1CCN(C(=O)/C(=C/c2cccs2)NC(=O)c2cccs2)CC1	MEKK3 PB1 HTS 72[inhibitor] | MEKK2wt confirm inactive | MEKK2mut confirm inactive | MEKK3-MEK5 inh inactive
CC12CC3CC(C)(C1)CC(C(=O)NCc1cccnc1)(C3)C2	none
COc1ccc(Cl)cc1NC(=O)c1cc(C)no1	none
COc1cc(C(=S)N2CCCCC2)ccc1OCC(=O)N1CCCC1	MEKK3 PB1 HTS 124 | MEKK2wt confirm inactive | MEKK2mut confirm inactive | MEKK3-MEK5 inh inactive
COc1cccc(N2CCN(C(=O)c3cc(C)oc3C)CC2)c1	none (no result: MEKK2mut PB1 HTS, MEKK2 WT-MEK5, CHT inh, CHT PAM, MEKK3 PB1 HTS)
O=C(NC1CCCC1)c1noc2c1CCCCC2	none
CCOP(=O)(c1ccccc1)C(O)c1ccc(F)cc1 (stereo not drawn)	MEKK3 PB1 HTS 144.0 | MEKK2wt confirm inactive | MEKK2mut confirm inactive | MEKK3-MEK5 inh inactive
CC(Oc1ccc2ccc(=O)oc2c1)C(=O)c1ccccc1 (stereo not drawn)	none
CCC(C)(C)c1ccc(OCCCC[n+]2cccc(C)c2)c(C(C)(C)CC)c1	MEKK2 WT-MEK5 191 (no result: CHT inh, CHT PAM, SUMO Mot1 rescue) | MEKK2wt confirm inactive | MEKK2mut confirm 81 | MEKK3-MEK5 inh inactive
Cc1ccc(S(=O)(=O)/N=C2\C=C(Nc3ccc(O)cc3)C(=O)c3ccccc32)cc1	none (no result: MEKK2mut PB1 HTS, MEKK2 WT-MEK5, CHT inh, CHT PAM, MEKK3 PB1 HTS)
COc1ccc(C(C)=O)cc1COC(=O)c1ccc2ccccc2n1	MEKK3 PB1 HTS 129 | MEKK2wt confirm inactive | MEKK2mut confirm inactive | MEKK3-MEK5 inh inactive
NS(=O)(=O)Cc1noc2ccccc12	none
CSc1nnc(-c2ccc(F)cc2)o1	none
COc1ccc2c(c1)c(C(O)CN1CCN(Cc3ccc4c(c3)OCO4)CC1)c(C)n2C (stereo not drawn)	none
Cc1csc2nc(NC(=O)c3ccccc3)sc(=O)c12	MEKK3 PB1 HTS 130 | MEKK2wt confirm inactive | MEKK2mut confirm inactive | MEKK3-MEK5 inh inactive
CCOC(=O)Cc1c(Cl)c2ccccc2[nH]c1=O	none
Cc1cc(-c2nc(-c3ccncc3)no2)ccc1[N+](=O)[O-]	none
Cc1ccc2cc(CN(CCN3CCOCC3)Cc3nnnn3Cc3ccco3)c(=O)[nH]c2c1C	MEKK2 WT-MEK5 2.0[inhibitor], MEKK3 PB1 HTS 2.0[inhibitor] (no result: CHT inh, CHT PAM, SUMO Mot1 rescue) | MEKK2wt confirm inactive | MEKK2mut confirm inactive | MEKK3-MEK5 inh inactive
CCN(CC)CCN(C(=O)c1ccc(Br)s1)c1nc2cc3c(cc2s1)OCCO3	MEKK2 WT-MEK5 138.0 | MEKK2wt confirm inactive | MEKK2mut confirm inactive | MEKK3-MEK5 inh inactive
Cc1nc(-c2ccccc2)sc1C1(C)CC(c2cccc([N+](=O)[O-])c2)=NO1 (stereo not drawn)	none
CCOC(=O)c1cc(CC)sc1/N=C/C1C(=O)CCCC1=O	none
CCOc1ccccc1OCC(=O)NCCc1ccc(S(N)(=O)=O)cc1	none (no result: SUMO Mot1 rescue)
